DRD3 agonist: D3 dopamine receptor (human) agonism; max activation, %; AID 652048; D3R DiscoveRx beta-arrestin cells, luminescence, 90 min; 410,000 compounds, 0.58% hits; in the data active means max activation above about 30%
Target sequence (P35462 whole entry, looked up): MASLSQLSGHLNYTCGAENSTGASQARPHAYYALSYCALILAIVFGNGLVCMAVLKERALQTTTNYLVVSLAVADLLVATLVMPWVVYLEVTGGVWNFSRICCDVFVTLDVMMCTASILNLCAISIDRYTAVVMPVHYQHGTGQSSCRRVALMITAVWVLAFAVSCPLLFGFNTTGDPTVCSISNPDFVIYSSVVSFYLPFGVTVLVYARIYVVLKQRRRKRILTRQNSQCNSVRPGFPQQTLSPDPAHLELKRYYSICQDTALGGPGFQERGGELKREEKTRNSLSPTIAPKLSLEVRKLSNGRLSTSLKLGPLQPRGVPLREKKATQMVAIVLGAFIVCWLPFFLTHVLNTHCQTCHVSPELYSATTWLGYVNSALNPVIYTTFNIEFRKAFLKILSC
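Agonist-mode cell screen: cells plated at 1500/well and incubated overnight at 37 °C, then exposed to library compounds for 90 min at 37 °C. Detection reagent was added for 30–60 min at room temperature, and luminescence was read.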
DRD3 antagonist: D3 dopamine receptor (human) antagonism; P35462; D3R cells, DiscoveRx beta-arrestin luminescence, antagonist mode; hits give low values; max response, negative = inhibition, %; 360,000 compounds, 2.5% hits; AID 652054; in the data active means max response below about -50%; inconclusive means no clear call, values can overlap the other calls
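Cells expressing the human receptor were seeded at 1500 cells/well, incubated overnight at 37 degrees C in 5% CO2, then exposed to library compounds with dopamine controls for 90 minutes at 37 degrees C before luminescent detection.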
ATXN2 expr inh: ATXN2 expression inhibition; HEK-293 ATXN2-luciferase reporter, luminescence, 24 h; Potency, µM (titrated, usually from 57 µM), usual class: inhibitors; 360,000 compounds, 0.72% hits; further: nearly all actives have a fitted effect of over 55% in size
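qHTS (up to 57 uM final) was run with 24 h compound exposure of reporter cells at 37 °C. Each well was multiplexed: SteadyGlo luminescence measured ATXN2-luciferase expression after a fluorogenic Gly-Phe-AFC viability readout (25 uM final).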
TGFb inhibitor: blocks TGF-b signaling; HepG2 CAGA-GFP TGF-b/SMAD3 reporter, GFP fluorescence, 18 h; TGF-beta stimulated, 500 pg/mL final; Potency, µM (top dose mostly 46.1 µM), hits mostly inhibitors; 410,000 compounds, 1.2% hits; further: nearly all actives have a fitted effect of over 65% in size
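Per well, imaged GFP fluorescence of HEPG2 CAGA-GFP cells gives the signal; cells get compound, then TGF-beta (500 pg/mL final), 18 h at 37 degrees C; %Activity versus -TGF-beta and +DMSO controls.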
S2 tox: cell viability loss in ATXN counter-screen | S2 cells (HEK-293 line with an ATXN2-luciferase reporter) viability, CellTiter-Fluor protease fluorescence, 24 h | Potency, µM (top dose mostly 56.7 µM), most hits filed as cytotoxic | 400,000 compounds, 0.49% hits | AID 651635; further: nearly all actives have a fitted effect of over 40% in size
HepG2 viability: kills HepG2 cells in TGF-b inhibitor counter-screen; HepG2 CAGA-GFP viability, ATP luminescence, 18 h; Potency, µM (titrated, usually from 46.1 µM), hits mostly cytotoxic; 410,000 compounds, 0.76% hits; AID 588856
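HepG2 CAGA-GFP cells (1000/well, DMEM with 1% FBS) received compound, then TGF-beta at 500 pg/mL final, and were incubated 18 hours at 37 degrees C. Viability was read by CellTiter-Glo luminescence. Media-only wells were set as complete cell-killing and DMSO as no toxicity.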
Numbers stand for hits; . = inactive; ? = inconclusive; / = no result given. Most compounds without a hit are left out; they make up all but 4.8% or so of the library. Unless noted, the call rests on the fitted dose curve; in most records, active means well fitted curve in the direction sought with a large enough effect; inconclusive means small, poorly fitted or top-dose-only effect, or another doubt; inactive means no such curve, though single readings can be large; an effect the other way counts as inactive or inconclusive.

SMILES | DRD3 agonist | DRD3 antagonist | ATXN2 expr inh | TGFb inhibitor | S2 tox | HepG2 viability
CCC(=O)Nc1sc2c(c1C(N)=O)CCN(C(C)=O)C2 | . | ? | . | . | . | .
CCOC(=O)COc1ccc(S(=O)(=O)Nc2ccc(C)cc2)cc1 | . | . | . | . | . | .
CSc1cccc(NC(=O)c2ccc3c(c2)CCCN3S(C)(=O)=O)c1 | . | / | ? | . | ? | .
N#CC1=C(N)CCC1 | / | / | / | . | / | .
COc1ccc(Cn2c(=O)[nH]c3cc(C(=O)NC4CCN(Cc5ccccc5)CC4)ccc32)cc1 | . | -67 | ? | . | ? | .
COc1cc(C(CCN2CCCC(C)C2)c2c(OC)cc(OC)c3c(-c4ccccc4)cc(=O)oc23)cc(OC)c1OC (configuration not stated) | . | -51.2 | ? | . | / | .
COc1ccccc1C1CN(Cc2cccc(OCCO)c2)Cc2ccccc2O1 (configuration not stated) | / | / | / | / | . | /
N#C/C(=C(/O)COC(=O)CSc1ccc2ccccc2c1)c1nc2ccccc2[nH]1 | . | . | ? | . | 20µM | .
CCOC(=O)C(=C1Nc2ccccc2N1)n1c(-c2ccco2)nc2ccccc21 | . | -54 | . | / | . | /
CCOc1ccc(OCCOCCN2CCCC2)cc1 | . | . | / | . | . | .
CCc1nc(C)cn1S(=O)(=O)c1ccc(Cl)c(Cl)c1OC | . | / | / | ? | / | .
COCCn1c(C)cc(C(=O)CSc2nc3ccccc3c(=O)n2Cc2ccco2)c1C | 43.4 | . | . | . | . | .
CC(CN1CCN(C)CC1)OC(=O)c1ccc(F)cc1 (configuration not stated) | . | . | . | . | . | .
O=C(CN(c1ccccc1)S(=O)(=O)c1ccccc1)N1CCN(Cc2ccc3c(c2)OCO3)CC1 | . | -67 | . | . | . | .
c1ccc(-c2ccccc2OCCCN2CCCC2)cc1 | . | -71 | . | . | . | .
Cc1nc2c(C(=O)NCc3ccco3)cnn2c(C)c1Cc1ccc(F)cc1Cl | . | ? | . | . | . | .
COc1ccc(C(=O)N/C(=C\c2ccco2)C(=O)NCCCn2ccnc2)cc1 | . | -55 | . | . | . | .
Cc1ccc(C(=O)N/N=C\c2cc3c(cc2Br)OCO3)s1 | . | -65.5 | . | . | . | .
CC(=O)Nc1ccc(N/C(N)=N/c2nc(C)cc(C)n2)cc1 | . | . | . | . | . | .
C(=C\c1ccccc1)/CN1CCN(C(c2cc3ccccc3o2)c2nnnn2-c2ccc3c(c2)OCCO3)CC1 (configuration not stated) | . | -89 | . | . | . | .
C=CCc1cc(Cl)ccc1OCCNCCCOC | . | -59.1 | . | . | . | .
OC(CNCCc1ccccc1)COc1ccc(OCC(O)CNCCc2ccccc2)cc1 (configuration not stated) | . | -52 | 28µM | ? | ? | .
CC(C)Oc1ccc(CNC(=O)c2ccc3c(c2)N(C)CCS3)cc1 | . | -74 | . | . | . | .
COc1ccccc1NC(=O)N1CCN(c2ccnc3cc(Cl)ccc23)CC1 | . | . | . | . | . | .
COc1cccc(OCC(O)CN2CCN(c3ccc(Cl)cc3)CC2)c1 (configuration not stated) | . | . | / | . | . | .
Cc1ccc(CNC(=O)CCc2c(C)nc3nc(C)nn3c2C)cc1 | . | / | . | . | . | .
CS(=O)(=O)c1ncc(Cl)c(C(=O)Nc2c(C(=O)Nc3ccccc3)oc3ccccc23)n1 | . | / | . | . | . | .
Cc1cccc(CNC(=O)C(=O)Nc2ccccc2C)c1 | . | / | . | . | . | .

Source: PubChem (National Center for Advancing Translational Sciences (NCATS))
